Records with an inconclusive call do not appear. The source made the active and inactive calls. Unless noted, calls follow the shape of the dose curve; as a rule, active = well fitted curve in the direction sought with a large enough effect; inconclusive = small, poorly fitted or top-dose-only effect, or another doubt; inactive = no such curve, though single readings can be large; an effect the other way counts as inactive or inconclusive.
Tests used:
[1] = Cell Viability - BJ (AID 421; calls by dose curve;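 also: potency is read from the fitted curve at half-maximal effect; cells exposed to compound for 40 hours at 37 °C before readout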); conditions: BJ fibroblast viability, qHTS
Procedure, shortened: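 Luminescent ATP signal (CellTiter-Glo, 20 min at room temperature) served as the read-out of viable BJ cells after 40 hours of compound treatment. Responses were scaled between DMSO and 100 uM tamoxifen, and AC50 values were obtained by Hill modeling.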

[2] = Cell Viability - Jurkat (AID 426;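 active = dose-dependent loss of cell ATP signal giving a full or clear fitted curve, ranked by lower potency value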; also: potency is read from the fitted curve at half-maximal effect); conditions: qHTS
Procedure, shortened: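 Cells of the human T-cell leukemia line Jurkat (E6-1) are seeded at 5000 per well, treated with compound across a concentration range for 40 hours at 37 °C, then lysed with CellTiter-Glo; luminescence reports ATP.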

[3] = Cell Viability - Hek293 (AID 427;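 active = compounds whose dose-response curve shows a full or clear partial loss of cell viability, called from curve shape rather than a numeric limit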;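 also: potency is read from the fitted curve at half-maximal effect; cells exposed to compound for 40 hours at 37 °C before reading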); conditions: qHTS
Procedure, shortened: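 Luminescent ATP read-out (CellTiter-Glo, 20 min RT) after 40 hr compound exposure at 37 °C in complete medium. Signal normalized to DMSO (basal) and 100 uM tamoxifen (100% inhibition); concentration-response fitted with the standard Hill equation to give AC50.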

[4] = Cell Viability - HepG2 (AID 433; calls by dose curve;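 also: potency is read from the fitted curve at half-maximal effect; potency for ATP loss meaning cytotoxicity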); conditions: qHTS
Procedure, shortened: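 HepG2 cells, 1500 per well, treated 40 hr at 37 °C in complete medium; viability from intracellular ATP by CellTiter-Glo luminescence. Normalized to DMSO and 100 uM tamoxifen; AC50 from Hill fit of qHTS concentration-response.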

[5] = Cell Viability - MRC5 (AID 434; calls by dose curve;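 also: potency is read from the fitted curve at half-maximal effect; potency reflects cytotoxicity seen as loss of intracellular ATP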); conditions: MRC5 lung fibroblast viability, qHTS
Procedure, shortened: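 AC50 values come from Hill-equation fits of intracellular ATP loss, measured by CellTiter-Glo luminescence. Normal lung fibroblasts (MRC5) had 40 hr compound treatment at 37 C, normalized between DMSO and 100 uM tamoxifen.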

[6] = Cell Viability - SK-N-SH (AID 435; calls by dose curve;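 also: potency is read from the fitted curve at half-maximal effect; compound exposure lasted 40 h at 37 °C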); conditions: SK-N-SH neuroblastoma cell viability qHTS
Procedure, shortened: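 SK-N-SH neuroblastoma cells (1500/well) treated 40 h at 37 °C in complete medium; viability read as cellular ATP by CellTiter-Glo luminescence. Normalized to DMSO and 100 uM tamoxifen; AC50 from Hill fits of qHTS concentration-response.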

[7] = Cell Viability - N2a (AID 540);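 also: plate controls were DMSO alone for no effect and tamoxifen control for full effect; nearly all actives have a fitted effect of over 45% in size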
Procedure, shortened: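 Cytotoxicity was scored as loss of cellular ATP in N2a cells, a mouse neuroblastoma line. Compounds are applied in a qHTS concentration series for 40 hr at 37 °C.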

[8] = Cell Viability - SH-SY5Y (AID 544); conditions: SH-SY5Y neuroblastoma cell viability; at 92.2 µM (top of the series);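 also: 0% = DMSO alone and -100% = 100 µM tamoxifen; nearly all actives have a fitted effect of over 55% in size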
Procedure, shortened: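 Cells were plated at 1500 per well and allowed 5 hr at 37 °C. Compounds were added across a concentration range and incubated 40 hr at 37 °C. CellTiter-Glo was added for 20 min at room temperature before luminescence reading.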

[9] = Cell Viability - Renal Proximal Tubule (AID 545);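 also: 0% = DMSO only and -100% = 100 µM tamoxifen; nearly all actives have a fitted effect of over 40% in size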
Procedure, shortened: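 Rat renal proximal tubule primary cells, 1000/well, exposed to compounds for 40 hr at 37 °C in complete medium; cellular ATP read by CellTiter-Glo luminescence. AC50 from concentration-response fitted with standard Hill equation.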

[10] = Cell Viability - Mesenchymal (AID 546);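 also: cells exposed to compound for 40 hours before reading; 0% = DMSO only and -100% = 100 µM tamoxifen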
Procedure, shortened: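 CellTiter-Glo luminescence (intracellular ATP, 20 min room temperature) after 40 hr compound exposure at 37 °C of 1000 glomerulus-derived human kidney mesenchymal cells/well; AC50 values obtained by fitting qHTS concentration-response data to the Hill equation.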

[11] = Cellular Toxicity (caspase-3) HepG2 (AID 654);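 also: cells exposed to compound for 16 hours before reading; 0% = DMSO alone and 100% = caspase signal from 100 µM tamoxifen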
Procedure, shortened: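 Caspase 3/7 activation in HepG2 is measured as rising luminescence after a 16 hr treatment at 37 °C. Values are scaled between DMSO basal and 100 uM tamoxifen, and AC50 is fitted with the Hill equation.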

[12] = Cellular Toxicity (caspase-3) Jurkat (AID 655);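 also: cells exposed to compound for 16 h at 37 °C before reading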
Procedure, shortened: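 Jurkat cells (5000/well) in complete medium exposed 16 h at 37 C; caspase-3/7 activity read by Caspase-Glo luminescence after 20 min at room temperature. Normalized to DMSO and 100 uM tamoxifen; AC50 from Hill fits.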

[13] = Cellular Toxicity (caspase-3) HUV-EC-C (AID 656);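 also: 0% = DMSO basal and 100% = 100 µM tamoxifen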
Procedure, shortened: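 HUV-EC-C cells (1000/well) in complete medium, compound-treated 16 h at 37 °C; caspase-3/7 activity read by Caspase-Glo 3/7 luminescence. Normalized to DMSO (basal) and 100 uM tamoxifen (100%); AC50 from Hill-equation concentration-response fits.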

[14] = Cellular Toxicity (caspase-3) SHSY5Y (AID 657)
Procedure, shortened: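 SH-SY5Y human neuroblastoma cells, 1500/well, exposed to compound for 16 hours at 37 °C in complete medium. Caspase-3/7 activity read by Caspase-Glo luminescence after 1 hr at room temperature, normalized to DMSO and 10 uM staurosporine; AC50 from Hill fit.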

[15] = Cellular Toxicity (caspase-3) BJ (AID 658);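 also: 0% = DMSO basal and 100% = 10 µM staurosporine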
Procedure, shortened: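 Caspase-Glo 3/7 luminescence, read 1 hr after reagent at room temperature, in normal BJ fibroblasts exposed 16 hours at 37 °C. AC50 values from Hill-equation concentration-response, scaled between DMSO basal and 10 uM staurosporine as 100%.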

[16] = Cellular Toxicity (caspase-3) MRC-5 (AID 659);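 also: 0% = DMSO basal and 100% = 10 µM staurosporine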
Procedure, shortened: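 Luminescent Caspase-Glo 3/7 read-out (1 h, room temperature) after a 16 h, 37 °C compound exposure of MRC-5 lung fibroblasts at 1500 cells/well. Concentration-response AC50 from Hill equation; 0% DMSO, 100% 10 uM staurosporine.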

[17] = Cellular Toxicity (caspase-3) Mesangial (AID 660);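 also: cells exposed to compound for 16 h before the caspase read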
Procedure, shortened: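 Seed cells derived from normal human renal glomeruli, incubate 5 h, add compounds across concentrations and incubate 16 h at 37 °C. Caspase 3/7 activation is then quantified by luciferase light, with AC50 derived by Hill modeling.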

[18] = Cellular Toxicity (caspase-3) SK-N-SH (AID 661);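 also: 0% = DMSO basal and 100% = 10 µM staurosporine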
Procedure, shortened: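 Cells were seeded and incubated 5 hr at 37 °C, dosed with compound over a concentration range for 16 hr, then given Caspase-Glo 3/7 reagent for 1 hr at room temperature before luminescence reading.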

[19] = Cellular Toxicity (caspase-3) H-4-II-E (AID 663);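 also: cells exposed to compound for 16 hr before readout; 0% = DMSO basal and 100% = 100 µM tamoxifen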
Procedure, shortened: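 Caspase 3/7 activation measured by luminescent aminoluciferin substrate cleavage after 16 hr compound treatment of H-4-II-E cells in complete medium. Increase normalized between DMSO (basal) and 100 uM tamoxifen (100%); Hill-equation AC50 from concentration-response.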

[20] = Cellular Toxicity (caspase-3) Hek293 (AID 664);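 also: cells exposed to compound for 16 h at 37 °C before readout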
Procedure, shortened: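 qHTS, HEK293 (human embryonic kidney), 16 h cpd exposure in complete medium. Caspase-3/7 activation = luminescence increase; normalized to DMSO/100 uM tamoxifen; Hill-fit AC50.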

[21] = Cellular Toxicity (caspase-3) N2a (AID 665);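 also: compound exposure lasted 16 h at 37 °C before readout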
Procedure, shortened: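 Caspase-3/7 activation, measured as increased luminescence from aminoluciferin release, is quantified in mouse N2a cells exposed to compounds for 16 h. Values are normalized to DMSO and 10 uM staurosporine, with AC50 derived by Hill modelling.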

[22] = Cellular Toxicity (caspase-3) NIH 3T3 (AID 666);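 also: 0% = DMSO basal and 100% = 100 µM tamoxifen stimulation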
Procedure, shortened: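 Cells were plated at 1000 per well and incubated 5 hr at 37°C, then compound was added for 16 hr. Caspase-Glo 3/7 reagent followed for 20 min at room temperature before luminescence was read.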

[23] = Cellular Toxicity (caspase-3) Renal Proximal Tubule (AID 667);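 also: cells exposed to compound for 16 hours at 37 °C before detection; 0% = DMSO basal and 100% = 10 µM staurosporine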
Procedure, shortened: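 Freshly isolated primary rat kidney proximal tubule cells, 1000/well, treated 16 hr at 37 °C, then Caspase-Glo 3/7 luminescence after 1 hr. Normalized to DMSO and 10 uM staurosporine; AC50 from Hill fit.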

[24] = MultiTox-Fluor Cytotoxicity Assay - LYMP1-001 - Dead Cells (AID 946);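 also: 0% = DMSO and 100% = tetraoctylammonium bromide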
Procedure, shortened: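 AC50 from Hill fit of concentration-response; data normalized to DMSO (basal) and 15 uM tetraoctylammonium bromide (100%). LYMP1-001 lymphoblastoid cells, 2500/well, 16 hr compound at 37 C; dead-cell protease fluorescence, Ex/Em 485/520.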

[25] = MultiTox-Fluor Cytotoxicity Assay - LYMP1-001 - Live Cells (AID 947);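 also: 0% = DMSO only and full inhibition = tetraoctylammonium bromide control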
[26] = Cell Viability - LYMP1-002 - Assay at 16 hr (AID 948);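 also: 0% = DMSO alone and full effect = 92 µM tetraoctylammonium bromide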
Procedure, shortened: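 LYMP1-002 human lymphoblastoid cells, 2500/well, were treated with compounds for 16 hr at 37 C in complete medium. Viability was read as intracellular ATP by CellTiter-Glo luminescence, and AC50 was derived from a Hill fit to concentration-response data.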

[27] = MultiTox-Fluor Cytotoxicity Assay - LYMP1-002 - Live Cells (AID 955); also: % is scaled to controls: 0 for no effect and ±100 for the full control effect
Procedure, shortened: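 Cells were seeded at 2500 per well and incubated 5 hr. Compounds were then added for 16 hr at 37 C, followed by MultiTox-Fluor reagent for 60 min at room temperature and fluorescence reading of viable-cell protease signal.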

[28] = MultiTox-Fluor Cytotoxicity Assay - LYMP1-002 - Dead Cells (AID 960);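 also: 0% = DMSO and 100% = tetraoctylammonium bromide; nearly all actives have a fitted effect of over 60% in size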
Procedure, shortened: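 Cells were plated, rested 5 hr, then treated with compound dilution series for 16 hr at 37 C. After adding substrate reagent and 60 min at room temperature, dead-cell protease fluorescence gave concentration-response curves fitted by the Hill equation.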

[29] = MultiTox-Fluor Cytotoxicity Assay - LYMP1-003 - Dead Cells (AID 961);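 also: 0% = DMSO and 100% = tetraoctylammonium bromide; nearly all actives have a fitted effect of over 70% in size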
Procedure, shortened: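 Human lymphoblastoid LYMP1-003 cells (2500/well) were treated with compounds for 16 hr at 37 C in complete medium. Dead-cell protease release was read by bis-AAF-R110 fluorescence (Ex/Em 485/520). AC50 came from Hill fits, normalized to DMSO and 15 uM tetraoctylammonium bromide.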

[30] = MultiTox-Fluor Cytotoxicity Assay - LYMP1-003 - Live Cells (AID 962);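 also: 0% = DMSO only and full loss = 92 µM tetraoctylammonium bromide; cytotoxic hits lower the live-cell protease signal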
Procedure, shortened: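 Acute cytotoxicity is scored as a drop in live-cell protease activity in human lymphoblastoid LYMP1-003 cells after 16 hr compound exposure at 37 C. AC50 values come from Hill-equation modelling of concentration-response data.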

[31] = Cell Viability - LYMP1-003 - Assay at 24 hr (AID 963);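 also: plate controls were DMSO only for no effect and tetraoctylammonium bromide positive control for full effect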
Procedure, shortened: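 Cytotoxicity is scored as a concentration-dependent fall in ATP-linked luciferase signal in human lymphoblastoid LYMP1-003 cells treated 24 hr at 37 C in complete culture medium.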

[32] = Cell Viability - LYMP2-003 (AID 965);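 also: cells exposed to compounds for 24 h before reading; 0% = DMSO only and full effect = 92 µM tetraoctylammonium bromide; nearly all actives have a fitted effect of over 50% in size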
Procedure, shortened: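 Human lymphoblastoid LYMP2-003 cells, 2500/well, exposed to compounds for 24 h at 37 C in complete medium. Viability read as intracellular ATP by CellTiter-Glo luminescence; AC50 from Hill-equation fits of qHTS concentration-response data.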

[33] = Cell Viability - LYMP2-004 (AID 966);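 also: plate controls were DMSO only for no effect and tetraoctylammonium bromide control for full effect; nearly all actives have a fitted effect of over 65% in size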
Procedure, shortened: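 qHTS cytotoxicity: human lymphoblastoid line, 24 hr compound treatment, 37 C, complete medium. Viability read as cellular ATP via luciferase luminescence; tetraoctylammonium bromide served as positive control.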

[34] = Cell Viability - LYMP2-005 (AID 967);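 also: plate controls were DMSO only for no effect and 92 µM tetraoctylammonium bromide control for full effect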
Procedure, shortened: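 Human lymphoblastoid LYMP2-005 cells, 2,500 per well in complete medium, rested 5 h at 37C then compound-treated 24 h at 37C. Intracellular ATP read by CellTiter-Glo luminescence after 30 min at room temperature; AC50 from Hill-equation fits of concentration-response data.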

[35] = Cell Viability - LYMP2-009 (AID 968);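 also: 0% = DMSO alone and the full-kill end = tetraoctylammonium bromide at 92 µM; nearly all actives have a fitted effect of over 55% in size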
[36] = Cell Viability - LYMP2-011 (AID 969);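 also: 0% = DMSO only and full inhibition = 92 µM tetraoctylammonium bromide; nearly all actives have a fitted effect of over 60% in size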
Procedure, shortened: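 In this qHTS cytotoxicity format, compounds are tested across concentrations on human lymphoblastoid cells in complete medium for 24 hours at 37 C. Viability is taken as cellular ATP measured by luciferase luminescence.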

[37] = Cell Viability - LYMP2-013 (AID 970);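 also: 0% = DMSO only and full inhibition = tetraoctylammonium bromide control; nearly all actives have a fitted effect of over 55% in size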
Procedure, shortened: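 Cytotoxicity is scored as a concentration-dependent drop in intracellular ATP in human lymphoblastoid cells after 24 hr compound exposure at 37 C. ATP is quantified by luciferase luminescence, and AC50 values come from Hill-equation modeling.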

[38] = Cell Viability - LYMP2-015 (AID 971);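 also: 0% = DMSO only and full effect = 92 µM tetraoctylammonium bromide; nearly all actives have a fitted effect of over 55% in size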
Procedure, shortened: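 Cells are seeded at 2500 per well and incubated 5 hr at 37 C. Compounds are added across a concentration series for 24 hr at 37 C. CellTiter-Glo is added, and luminescence is read after 30 min at room temperature.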

[39] = Cell Viability - LYMP2-017 (AID 972)
Procedure, shortened: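 Cytotoxicity is scored as a concentration-dependent drop in cellular ATP in a human lymphoblastoid line after 24 hr treatment at 37 C. Values are AC50s from Hill-equation modelling.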

CO[C@H]1/C=C/O[C@@]2(C)Oc3c(C)c(O)c4c(O)c(c(/C=N/N5CCN(C)CC5)c(O)c4c3C2=O)NC(=O)/C(C)=C\C=C\[C@H](C)[C@H](O)[C@@H](C)[C@@H](O)[C@@H](C)[C@H](OC(C)=O)[C@@H]1C
inactive: Potency [1] > 92 µM | Potency [2] > 92 µM | Potency [3] > 92 µM | Potency [4] > 92 µM | Potency [5] > 92 µM | Potency [6] > 92 µM | outcome [7] | outcome [9] | outcome [10] | outcome [11] | outcome [12] | outcome [13] | outcome [14] | outcome [15] | outcome [16] | outcome [17] | outcome [18] | outcome [19] | outcome [20] | outcome [21] | outcome [22] | outcome [23] | outcome [24] | outcome [25] | outcome [26] | outcome [27] | outcome [28] | outcome [29] | outcome [30] | outcome [31] | outcome [32] | outcome [33] | outcome [34] | outcome [35] | outcome [36] | outcome [37] | outcome [38] | outcome [39]
active: viability change, negative = cytotoxic [8] -92.1%

Source: PubChem BioAssay (NCATS)
